Source: PubChem BioAssay (NCI)
Compounds without any hit were thinned out: in the full panel of roughly 83,000, 20% have a hit.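 How to read the values: 0–100, growth inhibition (40 = 60% inhibited); 0, no net growth; -100 to 0, cell death (-40 = 40% of starting cells died; -100 = all dead).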 A number with no mark means an inactive call. The source made the active and inactive calls. The calls were made as follows: active = growth percent below 10; inactive = the rest.

What was measured:
Experiment in all cases: NCI-60 one-dose screen, 48 h (100 = growth as untreated, 0 = no growth, -100 = all killed)
Settings in all cases: 10 µM unless noted
HCT-15 colon = system: HCT-15 colon
HT29 colon = system: HT29 colon
SNB-75 CNS = system: SNB-75 CNS
SNB-19 CNS = system: SNB-19 CNS
U251 CNS = system: U251 CNS
PC-3 prostate = system: PC-3 prostate
SK-MEL-5 melanoma = system: SK-MEL-5 melanoma
UACC-62 melanoma = system: UACC-62 melanoma
LOX IMVI melanoma = system: LOX IMVI melanoma
SK-MEL-28 melanoma = system: SK-MEL-28 melanoma

| Compound | growth (HCT-15 colon) | growth (HT29 colon) | growth (SNB-75 CNS) | growth (SNB-19 CNS) | growth (U251 CNS) | growth (PC-3 prostate) | growth (SK-MEL-5 melanoma) | growth (UACC-62 melanoma) | growth (LOX IMVI melanoma) | growth (SK-MEL-28 melanoma) |
| --- | --- | --- | --- | --- | --- | --- | --- | --- | --- | --- |
| CSc1ccc(/C(=N/N=C(N)N)c2ccc(Cl)cc2)cc1 | 3.54% (active) | -30.1% (active) | 1.16% (active) | 19.6% | -13.5% (active) | 8.76% (active) | -0.967% (active) | 7.53% (active) | -42.5% (active) | 48.8% |
| Cn1cc(-c2nnc(N)nc2-c2c[nH]c3ccc(F)cc23)c2cc(Br)ccc21 | 16.9% | 3.17% (active) | 0.251% (active) | 25.6% | 17.5% | 22.6% | 4.51% (active) | 30.3% | 29% | 60.4% |
| C=C(C)[C@@H]1CC[C@]2(C(=O)N3CCN(C)CC3)CC[C@]3(C)[C@H](CC[C@@H]4[C@@]5(C)CC[C@H](OP(=O)(OCC)OCC)C(C)(C)[C@@H]5CC[C@]43C)[C@@H]12 | 60.2% | 76.1% | 89.7% | 90.9% | 78.8% | 44.3% | 69.7% | 81.6% | 44.6% | 104% |
| C=C(C)[C@@H]1CC[C@]2(COP(=O)(OCC)OCC)CC[C@]3(C)[C@H](CC[C@@H]4[C@@]5(C)CC[C@H](OP(=O)(OCC)OCC)C(C)(C)[C@@H]5CC[C@]43C)[C@@H]12 | 6.86% (active) | 35.2% | 75.3% | 50.7% | 42.2% | 22.7% | 11.5% | 43.1% | 25.4% | 77.5% |
| COc1cccc(N2CCN(C3=C(Cl)C(=O)c4ncccc4C3=O)CC2)c1 | 42.3% | 108% | 85.1% | 90.8% | 90.5% | 78.7% | 97.3% | 84.3% | 28.6% | 105% |
| COc1cccc2c1[C@H](OC)[C@]13O[C@@]1(C2=O)[C@H](O)[C@H](C)[C@@](O)(C(=O)[C@@H]1O[C@H]1C)[C@@H]3O | -14.8% (active) | -28.9% (active) | -61.7% (active) | 1.38% (active) | -13.3% (active) | -19.4% (active) | -97.7% (active) | -45.5% (active) | -62% (active) | -10.4% (active) |
| CN1CCC[C@]2(C)[C@H]3CC[C@@H]4[C@@H]5[C@H]6OC[C@@]5(CCC6(C)C)CC[C@@]4(C)[C@]3(C)CC[C@H]2C1(C)C | 24.4% | 21.6% | 89.1% | 84.8% | 27.5% | 74.2% | 93.8% | 98.4% | -74.5% (active) | 96.2% |
| C#Cc1nc(/C=C/CCCCCCC(=O)NO)cs1 | 77% | 54.2% | -17.1% (active) | 86.1% | 63.2% | 72.8% | 63.2% | 45.8% | -84.2% (active) | 75.4% |
| NS(=O)(=O)c1nnc(/N=C/c2c(O)[nH]c3ccccc23)s1 | 102% | 105% | 81.2% | 105% | 99.9% | 89.3% | 98.5% | 97% | 100% | 114% |
| N#C/C(=C\c1ccc(-c2ccc(Cl)cc2)o1)C(=O)Nc1ncc(Cc2ccc(Br)cc2)s1 | 15.3% | 7.27% (active) | -18.1% (active) | 3.38% (active) | -81.9% (active) | 9.73% (active) | 51.9% | 1% (active) | -69.7% (active) | 11% |
| COC(=O)c1ccc(NC2=C(Cl)C(=O)C(C)=C(C)C2=O)cc1 | 40% | 63.3% | 64.5% | 53.5% | 59.4% | 36.6% | 44.6% | 5.89% (active) | 24.7% | 75.9% |
| Clc1cccc(/C=N/Nc2nc(N/N=C/c3cccc(Cl)c3)nc(N3CCOCC3)n2)c1 | -11.1% (active) | 8.21% (active) | 103% | 88% | 60.4% | 41.5% | 44.1% | 91.7% | 32.6% | 29.8% |
| O=C(/C=C/c1cc(Cl)ccc1Cl)Nc1ncc(Cc2ccc(Cl)cc2)s1 | 7.86% (active) | -22.8% (active) | 0.161% (active) | 19.1% | 2.48% (active) | 27.3% | 5.45% (active) | 29.1% | -37.3% (active) | 52.6% |
| CCOC(=O)c1ccc(NC2=CC(=O)C(C)=C(C)C2=O)cc1 | 88.5% | 110% | 78.7% | 71.9% | 81.6% | 49% | 91.6% | 74.1% | 46% | 109% |
| Cc1[nH]c(C(=O)Nc2ccccc2OCc2cccc(C(=O)NC3CCNC3)c2)c(Cl)c1Cl (stereo not given) | 35.2% | -47.7% (active) | 73.6% | 9.65% (active) | -56.2% (active) | 59.1% | 97.6% | 75% | -85.1% (active) | -44.4% (active) |
| CN1CC[C@@H]2[C@@]3(C)CC[C@H](O)C(C)(C)[C@@H]3CC[C@@]2(C)[C@]2(C)CC[C@@]3(CO)CCC(C)(C)C[C@@H]3C12 (stereo not given in full) | 72.7% | 40.3% | 87.7% | 94.5% | 73.9% | 79.6% | 95.6% | 93% | 84.8% | 88% |
| O=C(CCCCCC/C=C\c1csc(Br)n1)NO | 90.9% | 84.5% | 64.8% | 97% | 91.4% | 82% | 97.1% | 74.5% | 70.1% | 92.4% |
| COc1cc(-c2nc(-c3ccccc3)[nH]c2-c2ccnc(NCCCNS(=O)(=O)c3ccc(C)cc3)n2)ccc1F | 62.9% | 69.5% | 105% | 104% | 88.6% | 55% | 84.4% | 97.5% | 83.4% | 101% |
| O=C(/C=C/c1cccc(C(F)(F)F)c1)Nc1cccc(C(F)(F)F)c1 | 14.9% | 51.5% | 97.5% | 81.9% | 26.9% | 18.9% | 89.1% | 84.5% | 28.4% | 65.4% |
| NC(=O)c1c(NC(=O)c2ccc(C(F)(F)F)cc2)sc2c1CCC(=O)C2 | -21.2% (active) | 0.0943% (active) | -7.54% (active) | 16.3% | 7.99% (active) | -6.96% (active) | -27.2% (active) | -24.9% (active) | -37.2% (active) | 4.03% (active) |
| O=C(CSc1nnc(-c2cccs2)n1-c1ccccc1)Nc1ccccc1 | 80.3% | 91.1% | -0.436% (active) | 54.1% | 84.3% | 83% | 80.1% | 67.7% | 71.9% | 76.9% |
| CCc1cc(OC(=O)N2CCC(N3CCCCC3)CC2)ccc1Nc1cc(-c2ccc(-n3cccn3)cc2)[nH]n1 | -44.6% (active) | -19.3% (active) | 97.3% | 69.2% | 55.8% | 74.1% | 60.2% | 89.5% | -92% (active) | -60.7% (active) |
| Cc1nc(/N=C(N)/N=C(\N)c2cccc(Br)c2)sc1C | 25.1% | 17.8% | 62.9% | 42.9% | 47% | 59.8% | 69.8% | 28.1% | 43.5% | 72.8% |
| CN1CCN(Cc2ccc(NC(=O)c3cncc(C#Cc4cnc(N)nc4)c3)cc2C(F)(F)F)CC1 | 17.2% | 14.3% | 41.5% | 57.4% | 30.3% | 35.1% | 38% | -0.0134% (active) | 4.32% (active) | 2.04% (active) |
| O=C(Nc1cc(C(F)(F)F)cc(C(F)(F)F)c1)Nc1ccc2oc(=O)ccc2c1 | 10.5% | 10.5% | 15.1% | 13.6% | 14.6% | 3.96% (active) | -90.6% (active) | 14% | -43.1% (active) | 34.8% |
| C#C[C@]1(O)CC[C@H]2[C@@H]3CC=C4c5sc(Nc6ncccc6C)nc5CC[C@]4(C)[C@H]3CC[C@@]21C | -1.06% (active) | 25.4% | -2.92% (active) | 1.7% (active) | 3.14% (active) | -18.4% (active) | 5.96% (active) | -25.9% (active) | -78% (active) | -78.7% (active) |
